Assay outcomes (PubChem BioAssay)
KCNH2 3.1 block = qHTS for Inhibitors of KCHN2 3.1: Mutant qHTS; actives 0.95% (n = 340,000); Potassium voltage-gated channel subfamily H member 2, brain isoform KCNH2 3.1 (human); AID 720553, 2013; U2OS KCNH2 3.1, thallium flux FluxOr; active compounds read low; activity change, % (tested at about 1.8 µM);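 active = maximum activity change below -70%; inconclusive = maximum activity change from -70% to -50%; inactive = maximum activity change above -50%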;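 also: thallium influx rate constant from kinetic fluorescence after stimulation buffer; % is scaled to controls: 0 for no effect and ±100 for the full control effect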
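Thallium flux via FluxOr fluorescence (Red40 quencher, 45 min loading) in U2OS cells virally expressing the KCNH2 3.1 isoform (1.77 x 10^8 /mL virus, overnight at 37 C). Rate constants from 2-min kinetic reads post-stimulation, normalised to positive and negative controls.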
MCF10A rerep = A quantitative high throughput screen for small molecules that induce DNA re-replication in MCF 10a normal breast cells; actives 2.9% (n = 350,000); MCF 10A DNA re-replication, Hoechst nuclear intensity, 48 h; Potency, µM (titrated, usually from 46.1 µM), for the others: top-dose activity, positive = re-replication, usual class: activators; also: potency is read from the fitted curve at half-maximal effect; % of control where 0% means no effect; nearly all actives have a fitted effect of over 50% in size
KB-V1 MDR tox = qHTS assay for MDR1-selective chemotherapeutics: Primary screen using the drug-selected MDR subline cells KB-V1; KB-V1 MDR cells viability, CellTiter-Glo, 72 h; Potency, µM (titrated, usually from 46.1 µM), hits mostly cytotoxic; actives 3.4% (n = 400,000); AID 1347076, 2019; also: potency is read from the fitted curve at half-maximal effect; % is scaled to controls: 0 for no effect and ±100 for the full control effect; nearly all actives have a fitted effect of over 60% in size
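Readout: CellTiter-Glo luminescence, 10 min after addition. Cells: KB-V1 MDR subline, 72 h at 37 degrees C with compound. Analysis: corrected, normalized data fitted to concentration-effect curves.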
KB-3-1 tox = qHTS assay for MDR1-selective chemotherapeutics: Primary screen using the parental adenocarcinoma cell KB-3-1. KB-3-1 viability, CellTiter-Glo ATP luminescence, 72 h. Potency, µM (titrated, usually from 46.1 µM), hits mostly cytotoxic. actives 1.4% (n = 400,000); also: potency is read from the fitted curve at half-maximal effect; % is scaled to controls: 0 for no effect and ±100 for the full control effect; nearly all actives have a fitted effect of over 60% in size
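Luminescent ATP read-out (CellTiter-Glo) measures survival of drug-naive KB-3-1 cells after 72 h compound exposure at 37 °C. Titration series was screened from lowest to highest concentration, with DMSO vehicle plates as background controls.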
hERG WT inh = qHTS for Inhibitors of KCHN2 3.1: Wildtype qHTS; Voltage-gated inwardly rectifying potassium channel KCNH2 (Homo sapiens), Q12809; U2OS, BacMam KCNH2, thallium flux FluxOr; active compounds read low; activity change, % at 1.84 µM; actives 0.37% (n = 340,000);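 active = maximum activity change below -70%; inconclusive = maximum activity change between -70% and -50%; inactive = maximum activity change above -50%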; also: % is scaled to controls: 0 for no effect and ±100 for the full control effect
Target sequence (Q12809 whole entry, looked up): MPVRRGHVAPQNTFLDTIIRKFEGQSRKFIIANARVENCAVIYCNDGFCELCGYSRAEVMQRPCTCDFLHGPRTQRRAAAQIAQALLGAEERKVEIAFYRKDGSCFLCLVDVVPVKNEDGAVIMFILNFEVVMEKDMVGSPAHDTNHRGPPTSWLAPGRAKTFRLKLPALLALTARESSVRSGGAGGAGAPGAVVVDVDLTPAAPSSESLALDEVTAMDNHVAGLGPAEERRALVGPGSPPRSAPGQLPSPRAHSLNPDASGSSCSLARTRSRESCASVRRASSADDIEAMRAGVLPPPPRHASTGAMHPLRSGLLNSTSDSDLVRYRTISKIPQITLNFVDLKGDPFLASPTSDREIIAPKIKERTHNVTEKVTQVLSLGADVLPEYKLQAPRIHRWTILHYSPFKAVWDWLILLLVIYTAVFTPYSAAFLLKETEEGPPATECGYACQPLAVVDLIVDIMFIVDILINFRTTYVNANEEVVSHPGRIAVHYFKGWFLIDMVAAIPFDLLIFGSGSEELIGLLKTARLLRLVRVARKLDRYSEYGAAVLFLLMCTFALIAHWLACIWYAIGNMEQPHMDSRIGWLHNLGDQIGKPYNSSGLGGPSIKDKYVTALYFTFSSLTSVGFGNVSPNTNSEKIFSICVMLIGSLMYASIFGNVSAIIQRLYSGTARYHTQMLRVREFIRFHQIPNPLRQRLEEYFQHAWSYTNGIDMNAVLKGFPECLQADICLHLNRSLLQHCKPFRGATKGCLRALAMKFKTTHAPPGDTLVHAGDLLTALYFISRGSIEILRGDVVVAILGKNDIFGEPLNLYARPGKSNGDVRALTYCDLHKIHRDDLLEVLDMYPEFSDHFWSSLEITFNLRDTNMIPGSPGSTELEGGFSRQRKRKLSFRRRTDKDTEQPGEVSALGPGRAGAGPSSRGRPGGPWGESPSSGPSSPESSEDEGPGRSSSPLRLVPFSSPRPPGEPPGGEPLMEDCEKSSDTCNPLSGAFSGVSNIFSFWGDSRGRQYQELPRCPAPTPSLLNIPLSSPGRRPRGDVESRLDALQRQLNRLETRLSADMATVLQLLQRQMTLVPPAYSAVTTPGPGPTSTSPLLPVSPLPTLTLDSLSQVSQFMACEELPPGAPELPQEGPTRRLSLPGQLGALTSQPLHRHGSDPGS
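U2OS cells transduced with wild-type KCNH2 virus are loaded with FluxOr dye for 45 min, and thallium flux is measured in kinetic reads before and after stimulation buffer. Rate constants are normalized to DMSO controls.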
SW480 rereplic = A quantitative high throughput screen for small molecules that induce DNA re-replication in SW480 colon adenocarcinoma cells; actives 1.8% (n = 340,000); SW480 DNA re-replication, Hoechst DNA content imaging, 48 h; Potency, µM (doses to about 46.1 µM), for inactives: top-dose re-replication activation, most hits filed as activators; also: potency is read from the fitted curve at half-maximal effect; % of control where 0% means no effect; nearly all actives have a fitted effect of over 55% in size
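Quantitative HTS format with DMSO vehicle controls; 48 hr drug incubation at 37 C, then 40 min Hoechst staining and scanning imager measurement at 405 nm excitation.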
* hit, by the source's call; i = inactive; ? = inconclusive; · = not tested or not shown. Only some compounds are listed: those with a hit (about 7.6% of all), similar ones and a draw of the others. Unless noted, calls follow the shape of the dose curve; as a rule, active = well fitted curve in the direction sought with a large enough effect; inconclusive = small, poorly fitted or top-dose-only effect, or another doubt; inactive = no such curve, though single readings can be large; an effect the other way counts as inactive or inconclusive.

SMILES	KCNH2 3.1 block	MCF10A rerep	KB-V1 MDR tox	KB-3-1 tox	hERG WT inh	SW480 rereplic
CCOc1ccc(N2C(N)=NC(N)=NC2(C)C)cc1	7	7.3µM*	i	?	1	-5%
Cc1cccc(CNC(=O)c2sc(=O)n(Cc3ccc(S(C)(=O)=O)cc3)c2C)c1	·	·	15µM*	?	·	·
Cc1cc(Cl)ccc1NC(=O)C1CCCN1S(=O)(=O)c1ccc2c(c1)CCCC(=O)N2 (centres undefined)	·	·	i	i	·	·
COc1ccc(CCN2CC(C(=O)N(C)CC(=O)Nc3ccc(F)c(F)c3F)CC2=O)cc1OC (centres undefined)	-30	-6%	i	i	6	-1%
COc1cc(-c2cnc3c(NC(C)=O)cc(-c4ccccc4CN(C)C)cn23)cc(OC)c1OC	·	·	i	?	·	·
Cc1cccn2c(=O)c3cc(C(=O)NC4CCCCC4C)n(C)c3nc12 (centres undefined)	-2	15µM*	i	i	0	21µM*
O=C(NC1c2ccccc2-c2ccccc21)N1CCCCC1	2	14%	16µM*	?	9	9%
CCOC(=O)Cc1c(C)c2ccc(N(CC)CC)cc2oc1=O	2	18µM*	?	i	-7	15µM*
COc1ccc(-c2cc(CNC(=O)CN(C)Cc3ccccc3)on2)cc1	3	-2%	2.6µM*	i	-13	-6%
CCN(CC)c1ccc(/C=C2\SC(=O)N(C(C)C)C2=O)o1	3	3.7µM*	i	?	-4	?
NC(=O)c1ccccc1OCC(=O)N1CCc2ccccc2C1	1	2%	?	i	16	10µM*
COc1ccc(CCNC(=O)c2cccc(C(=O)NCCc3ccc(OC)cc3)n2)cc1	-2	13%	18µM*	i	2	-3%
COc1ccc(-c2c3c(=O)n(C)c(=O)n(C)c3c3n2-c2ccccc2NC3c2ccc(OC)cc2)cc1 (centres undefined)	·	·	i	i	·	·
CC(C)(C)OC(=O)N1CCC(Cc2cc(-c3ccccc3)no2)(C(=O)O)CC1	13	-11%	?	i	4	0%
c1ccc2sc(NC3=NCN(C4CCCCCC4)CN3)nc2c1	-6	2%	21µM*	?	8	-12%
CCOC(=O)C1=C(c2ccccc2)NC(=S)NC1c1cc([N+](=O)[O-])ccc1OC (centres undefined)	8	-2%	i	i	3	17%
COc1cc(NC(=O)c2cc(-c3cccs3)on2)cc(OC)c1OC	5	?	6.5µM*	?	-3	?
C=CCOc1ccc(C2C3=C(CCCC3=O)N(CC(=O)O)C3=C2C(=O)CCC3)cc1OCC	12	-2%	?	i	13	-5%
CCN(CC(=O)Nc1c(F)cccc1F)C(=O)c1cccc(S(=O)(=O)N2CCCc3ccccc32)c1	-2	8%	i	?	1	-14%
CCC(=O)N1c2ccccc2CC1C(=O)NCc1cc(OC)ccc1OC (centres undefined)	·	·	i	i	·	·
CCCCC(=O)NC(c1ccco1)c1cc(Cl)c2cccnc2c1O (centres undefined)	2	26%	?	?	3	?
CSc1nc(N)nc(SCC(=O)OC(C)C)c1C#N	-11	-1%	?	i	-8	-1%
O=C(CNS(=O)(=O)c1ccccc1)NNC(=O)C(Cl)Cl	-5	-1%	i	i	-20	-6%
Cc1cc(Cl)ccc1OCC(=O)NNC(=O)c1cccnc1	-6	-4%	i	i	-4	-4%
OC(COC(c1ccc(Cl)cc1)c1ccc(Cl)cc1)CN1CCCC1 (centres undefined)	-112*	?	i	?	-140*	?
SMILES	KCNH2 3.1 block	MCF10A rerep	KB-V1 MDR tox	KB-3-1 tox	hERG WT inh	SW480 rereplic
CCCCCCN(C(=O)CCl)c1ccccc1	2	?	i	i	-22	9.2µM*
C=CC[C@@H](CC(=O)N[C@H](CO)Cc1ccccc1)C(=O)N[C@H](COC(=O)[C@H](CC=C)CC(=O)OC(C)(C)C)Cc1c[nH]c2ccccc12	-9	?	i	?	-5	27%
O=Cc1ccc(-c2ccccc2C(=O)O)o1	8	10%	?	i	-1	2%
Cc1cccc(Cn2c(SCc3ccc(C(=O)NCc4ccccc4)cc3)nc3cccnc32)c1	·	·	i	?	·	·
Cc1nc(N)nc(N/N=C/c2ccccc2)n1	-2	?	i	i	-76*	-16%
O=C(Cn1cncn1)NCCCc1ccccc1	6	1%	i	i	-177*	7%
CCCC1=NN(c2ccc([N+](=O)[O-])cc2)C(=O)/C1=C/N(C)C	7	25%	i	i	1	-1%
NC(=O)c1sc2nc(-c3ccccc3)c3c(c2c1N)CCCC3	13	21µM*	i	i	1	15µM*
CCCCNC(=O)C(Sc1ccccc1)c1ccccc1 (centres undefined)	7	9%	15µM*	i	5	-58%
Cc1ccc(Cl)cc1N1CCN(C(=O)c2cc3c(=O)n(C)c4ccccc4c3n2C)CC1	0	-4%	2.6µM*	?	10	-6%
COc1cccc(-c2nc(CN3CCN(C(=O)c4ccco4)CC3)c(C)o2)c1OC	-90*	·	i	i	-2	·
Cc1ccc2ccc[n+](Cc3ccccc3)c2c1	19	4%	i	5.2µM*	-13	11%
CCOc1ccccc1CN1CCNC(=O)C1CC(=O)NC1CCCCC1 (centres undefined)	3	7%	i	i	5	9%
